The nature of assay [1]: compounds binding Alexa647 anti-His antibody – biochemical, small-molecule microarray, 635 nm fluorescence, artefact control for SMM control protein annotation, primary screen (AID 1128).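 Also: score merges feature fluorescence with signal-to-noise for each printed compound spot.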 The note with it: higher = more signal.
Assay [2] concerns Human papillomavirus type 1a E7 protein (residues 1-88). Put plainly: HPV1a E7 small-molecule binders, primary screen, biochemical, small-molecule microarray, residues 1-88, 635 nm (AID 1129). The note with it: small-molecule microarray binding, fluorescence 635 nm; higher = more signal.
Assay [3] addresses Focal adhesion kinase 1 (Homo sapiens) (UniProt Q05397). Put plainly: PTK2 protein binding on printed compound slides – biochemical, small-molecule microarray, 635/667 nm fluorescence, BSA, DTT, primary screen (AID 1130).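 Also: composite of spot emission at 667 nm and signal to noise over triplicate slides.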 The conditions noted are these: 635 nm fluorescence, higher = more signal.
The test system of assay [4] is Fibrinogen (Alexa647-labelled). Put plainly: Alexa647-fibrinogen binding to printed small molecules – biochemical, small-molecule microarray, 635/667 nm fluorescence, artefact control for SMM control-protein annotation, profiling panel (AID 1131).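 Also: z-score merges 667 nm fluorescence with per-spot signal-to-noise over triplicate slides.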 The conditions noted are these: fibrinogen-A647 binding fluorescence, higher = more signal.
The target of assay [5] is Follistatin (Homo sapiens) (UniProt P19883). Put plainly: FST protein binding to printed compounds – biochemical, small-molecule microarray, 635/667 nm fluorescence, primary screen (AID 1132). The note with it: 635 nm fluorescence, higher = more signal.
In assay [6] the target is Fibroblast growth factor 2 (Homo sapiens) (UniProt P09038). The assay is described as follows: basic fibroblast growth factor binding to printed compounds – biochemical, small-molecule microarray, 635/667 nm fluorescence, primary screen (AID 1133). The conditions noted are these: FGF2, fluorescence 635/667, higher = more signal.
A short description of assay [7]: JC-1 mitochondrial potential readout, lung cancer cells – cell-based, A549, JC-1 fluorescence, basal, 24 h, 100 nL, profiling panel (AID 1138).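 Also: A549 lung adenocarcinoma cells under basal conditions with no added stimulus; test concentration not given here.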 The conditions noted are these: higher = more signal.
Assay [8] deals with Lefty1. The assay is described as follows: Lefty1 protein binding to printed compounds – biochemical, small-molecule microarray, 635/667 nm fluorescence, primary screen (AID 1139). The conditions noted are these: fluorescence 635/667, higher = more signal.
Assay [9] deals with wheat germ agglutinin (Triticum aestivum), Alexa647-labelled. The assay is described as follows: Alexa647-WGA lectin binding to printed small molecules – biochemical, small-molecule microarray, 635/667 nm fluorescence, artefact control for SMM control-protein annotation, profiling panel (AID 1140).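 Also: score merges 667 nm feature emission with signal to noise over triplicate slides.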 The note with it: WGA-A647 binding, 635 nm fluorescence, higher = more signal.
In assay [10] the target is Luciferin 4-monooxygenase (Photinus pyralis) (UniProt P08659). Put plainly: inhibition of purified Photinus pyralis luciferase – biochemical, luminescence, purified enzyme, 2006 set, primary screen (AID 1141).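 Also: cell-free assay with purified firefly luciferase at 100 ng per well in PBS; test concentration not given here.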 The note with it: purified firefly luciferase, SteadyGlo luminescence, 30 min; higher = more signal, called active from +8 up or from −8 down.
Assay [11] concerns Wnt5a (protein binding on small-molecule microarray). Put plainly: small molecules binding Wnt5a protein – biophysical, small-molecule microarray, 635/667 nm fluorescence, primary screen (AID 1142).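 Also: fluorescence read at 667 nm with signal to noise per printed feature.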 The note with it: 635 nm fluorescence, higher = more signal.
Assay [12] in a line: ATP-based viability of Huh7 replicon cells – cell-based, CellTiter-Glo luminescence, basal, 48 h, cytotoxicity control for HCV replication inhibitor project, primary screen (AID 1143).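 Also: Huh7 hepatoma cells carrying a hepatitis C replication reporter with no stimulus; test concentration not given here.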 The conditions noted are these: higher = more signal, called active from +8 up or from −8 down.
Assay [13] can be described thus: Pseudomonas biofilm growth suppression – PAO1 strain, BacTiter-Glo luminescence, LB-PBS, primary screen (AID 1144). The note with it: P. aeruginosa PAO1 biofilm, 12 h, higher = more signal.
A short description of assay [14]: basal CRE-LacZ reporter activity in PC12 – cell-based, unstimulated, primary screen (AID 1145). The note with it: no forskolin, luminescence, 4.5 h, higher = more signal, called active from +8 up or from −8 down.
Assay [15] is described as follows: forskolin-driven CRE-LacZ activity in PC12 – cell-based, CRE-LacZ reporter, forskolin-stimulated, primary screen (AID 1146).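 Also: PC12 cells with 6xCRE LacZ reporter stimulated by forskolin 10 µM; beta-galactosidase reporter signal reflecting CREB driven transcription.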 The note with it: luminescence, 4.5 h, higher = more signal, called active from +8 up or from −8 down.
Assay [16] addresses Streptavidin (Streptomyces avidinii) (UniProt P22629). The assay is described as follows: compounds binding control protein streptavidin – biophysical, small-molecule microarray, 635/667 nm fluorescence, artefact control for SMM compound annotation, primary screen (AID 1147).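 Also: signal reflects streptavidin binding to arrayed compounds as a control protein.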 The note with it: higher = more signal.
Assay [17] in a line: probe aInhba binding on compound microarray – biochemical, small-molecule microarray, 635/667 nm fluorescence, primary screen (AID 1148).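 Also: score merges 667nm spot fluorescence with signal-to-noise for antibody binding to printed compounds.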 The note with it: higher = more signal.
For assay [18], the target named is Torsin-1A (Homo sapiens) (UniProt O14656). Put plainly: TOR1A wild-type binding on microarray – cell lysate, small-molecule microarray, lysate, 635/667 nm, primary screen (AID 1149). The conditions noted are these: COS7 hTOR1A-WT lysate, 635 nm fluorescence, higher = more signal.
For assay [19] the target is unchanged. Put plainly: torsin A mutant lysate binding on microarrays – cell lysate, small-molecule microarray, COS7 lysate, 635/667 nm fluorescence, primary screen (AID 1150).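 Also: score pools 667 nm emission and signal to noise measuring lysate protein binding.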 The conditions noted are these: COS7 hTOR1A mutant lysate, 635 nm fluorescence, higher = more signal.
In assay [20] the test system is Sonic hedgehog protein (Shh). Put plainly: Sonic hedgehog microarray binding compounds – biochemical, small-molecule microarray, 635/667 nm fluorescence, primary screen (AID 1151).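 Also: Shh protein binding to compounds spotted on small-molecule microarray slides; score combines spot fluorescence intensity with signal-to-noise across triplicate slides.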 The note with it: 635 nm fluorescence, higher = more signal.

Results on five compounds are retold here after PubChem BioAssay.

Active and inactive are the calls of the source. Unless noted, no rule for the calls is given here.

Sequence of Focal adhesion kinase 1 (Homo sapiens) (Q05397 whole entry, looked up): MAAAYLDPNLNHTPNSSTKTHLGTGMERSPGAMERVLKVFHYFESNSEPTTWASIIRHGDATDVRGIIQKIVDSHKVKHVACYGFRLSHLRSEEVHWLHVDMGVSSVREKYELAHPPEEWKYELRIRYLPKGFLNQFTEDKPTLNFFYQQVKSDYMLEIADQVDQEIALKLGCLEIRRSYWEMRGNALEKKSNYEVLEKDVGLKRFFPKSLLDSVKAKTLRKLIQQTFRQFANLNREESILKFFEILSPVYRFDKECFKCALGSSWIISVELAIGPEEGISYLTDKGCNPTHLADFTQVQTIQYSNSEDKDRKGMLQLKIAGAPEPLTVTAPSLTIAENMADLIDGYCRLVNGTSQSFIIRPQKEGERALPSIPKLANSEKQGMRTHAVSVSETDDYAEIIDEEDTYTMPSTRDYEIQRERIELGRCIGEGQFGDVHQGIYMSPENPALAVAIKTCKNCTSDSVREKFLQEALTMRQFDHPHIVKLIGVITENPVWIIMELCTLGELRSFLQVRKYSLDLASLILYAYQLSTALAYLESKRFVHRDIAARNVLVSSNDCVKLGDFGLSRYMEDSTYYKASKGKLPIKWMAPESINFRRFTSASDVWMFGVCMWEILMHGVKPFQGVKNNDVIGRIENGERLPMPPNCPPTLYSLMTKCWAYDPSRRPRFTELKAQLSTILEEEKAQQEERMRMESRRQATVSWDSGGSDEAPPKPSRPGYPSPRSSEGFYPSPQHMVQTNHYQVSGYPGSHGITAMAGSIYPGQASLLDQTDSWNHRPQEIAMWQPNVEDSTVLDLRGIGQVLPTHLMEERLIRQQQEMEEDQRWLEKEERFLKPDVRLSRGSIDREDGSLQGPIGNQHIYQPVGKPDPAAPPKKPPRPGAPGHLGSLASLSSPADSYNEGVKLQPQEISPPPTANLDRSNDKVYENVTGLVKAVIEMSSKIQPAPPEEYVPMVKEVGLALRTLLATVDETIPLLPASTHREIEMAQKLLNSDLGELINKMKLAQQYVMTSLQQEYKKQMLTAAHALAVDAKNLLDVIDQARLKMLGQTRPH
Sequence of Torsin-1A (Homo sapiens) (O14656 whole entry, looked up): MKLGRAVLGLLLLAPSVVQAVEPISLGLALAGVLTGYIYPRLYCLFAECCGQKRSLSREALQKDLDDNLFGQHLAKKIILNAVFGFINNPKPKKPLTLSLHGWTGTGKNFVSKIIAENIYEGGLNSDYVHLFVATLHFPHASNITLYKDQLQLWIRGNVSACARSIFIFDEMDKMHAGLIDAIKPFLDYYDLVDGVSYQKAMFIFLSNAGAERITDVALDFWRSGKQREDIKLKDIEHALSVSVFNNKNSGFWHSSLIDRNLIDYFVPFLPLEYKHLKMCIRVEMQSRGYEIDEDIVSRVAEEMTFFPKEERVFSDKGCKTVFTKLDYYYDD
Sequence of Follistatin (Homo sapiens) (P19883 whole entry, looked up): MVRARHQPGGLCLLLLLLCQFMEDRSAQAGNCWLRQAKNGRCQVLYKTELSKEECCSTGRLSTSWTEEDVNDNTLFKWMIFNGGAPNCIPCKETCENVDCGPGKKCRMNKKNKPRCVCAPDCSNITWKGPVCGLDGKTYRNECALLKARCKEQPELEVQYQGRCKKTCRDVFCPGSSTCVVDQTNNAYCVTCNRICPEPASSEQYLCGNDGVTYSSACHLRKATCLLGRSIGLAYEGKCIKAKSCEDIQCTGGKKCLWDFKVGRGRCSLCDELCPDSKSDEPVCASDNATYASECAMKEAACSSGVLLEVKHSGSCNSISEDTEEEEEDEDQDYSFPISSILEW
Sequence of Luciferin 4-monooxygenase (Photinus pyralis) (P08659 whole entry, looked up): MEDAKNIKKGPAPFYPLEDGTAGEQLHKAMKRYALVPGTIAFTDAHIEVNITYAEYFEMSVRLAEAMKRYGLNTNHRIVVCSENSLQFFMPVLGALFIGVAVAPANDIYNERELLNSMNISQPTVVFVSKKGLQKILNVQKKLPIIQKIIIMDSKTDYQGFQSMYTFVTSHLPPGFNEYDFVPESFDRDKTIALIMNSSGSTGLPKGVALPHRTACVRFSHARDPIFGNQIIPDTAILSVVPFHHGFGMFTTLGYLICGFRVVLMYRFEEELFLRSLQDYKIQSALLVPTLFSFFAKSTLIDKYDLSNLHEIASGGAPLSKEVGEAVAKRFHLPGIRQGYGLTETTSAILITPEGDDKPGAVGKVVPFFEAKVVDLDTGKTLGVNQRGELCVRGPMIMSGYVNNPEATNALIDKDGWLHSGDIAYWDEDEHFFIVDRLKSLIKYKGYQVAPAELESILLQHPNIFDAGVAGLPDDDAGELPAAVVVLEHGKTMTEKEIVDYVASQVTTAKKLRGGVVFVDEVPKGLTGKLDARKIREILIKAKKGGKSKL
Sequence of Fibroblast growth factor 2 (Homo sapiens) (P09038 whole entry, looked up): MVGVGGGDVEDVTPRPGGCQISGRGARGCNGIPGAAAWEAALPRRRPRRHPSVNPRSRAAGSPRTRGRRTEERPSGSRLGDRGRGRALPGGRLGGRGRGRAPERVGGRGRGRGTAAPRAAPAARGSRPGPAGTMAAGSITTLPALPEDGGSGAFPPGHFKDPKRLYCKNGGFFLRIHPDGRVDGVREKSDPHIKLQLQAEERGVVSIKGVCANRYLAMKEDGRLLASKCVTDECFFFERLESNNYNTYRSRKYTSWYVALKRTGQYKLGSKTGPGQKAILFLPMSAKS
Sequence of Streptavidin (Streptomyces avidinii) (P22629 whole entry, looked up): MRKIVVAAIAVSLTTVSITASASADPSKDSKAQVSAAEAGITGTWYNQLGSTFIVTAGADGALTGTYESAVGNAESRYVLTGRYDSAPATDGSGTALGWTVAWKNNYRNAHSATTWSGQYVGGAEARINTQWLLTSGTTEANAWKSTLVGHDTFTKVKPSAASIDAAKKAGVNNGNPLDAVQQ

As to `C=CC[C@H](O)c1ccc(O)c2ccccc12`, the composite z-score in assay [1] amounted to 1.02; in [2], 0.604; in assay [3], 0.126; in assay [4], 0.24; in [5] it was 1.4; in [6], 1.49. In addition, the composite z-score is 1.26 in [8]; 0.742 in [9]; 0.188 in assay [11]; 0.881 in [16]; -0.101 in [17]; 0.172 in [18]. The composite z-score in assay [19] amounted to 0.46; in [20], 1.96. Also, the z-score in [7] was -0.0561; in assay [10], -2.47 (inactive); in assay [12], 0.273 (inactive); in assay [13] it was -0.725 (inactive); in assay [14], 6.45 (inactive); in [15], 1.82 (inactive).
On to `O=C1N(Cc2ccccc2)c2ccccc2C[C@@]12N=C(c1ccc(OCCCO)cc1)O[C@H]2c1ccccc1`, for which the composite z-score is 1.81 in assay [1]; 1.13 in assay [2]; 0.791 in assay [3]; 0.209 in assay [4]; 1.33 in [5]; 1.39 in assay [6]. Moreover, the composite z-score in assay [8] was 0.309; in [9] it was 0.294; in assay [11], 0.378; in [16] it was 0.798; in [17], -0.0963; in [18] it was -0.133. For the same compound, the composite z-score in assay [19] turned out to be 0.318; in [20] it was 1.34. For the same compound, the z-score in assay [7] is -0.518; in [10] it was -2 (inactive); in [12], -3.89 (inactive); in assay [13] it was -0.34 (inactive); in assay [14], 1.87 (inactive); in assay [15], -0.483 (inactive).
`COc1cc(CO)cc(I)c1O[C@H]1C=C(C(=O)NCCO)C[C@@H](N(CCN2CCOCC2)C(=O)C2CCCO2)[C@@H]1O` (stereo not given in full): the composite z-score was 0.0704 in assay [1]; 0.413 in assay [2]; 0.192 in [3]; -0.0246 in assay [4]; 0.132 in assay [5]; 0.144 in assay [6]. Moreover, the composite z-score in assay [8] is 0.159; in assay [9], -0.139; in assay [11], -0.103; in assay [16], -0.0582; in assay [17], -0.256; in assay [18], 0.404. In addition, the composite z-score in assay [19] was 0.0245; in assay [20], -0.203. For the same compound, the z-score in assay [7] is 1.48; in [10], -0.91 (inactive); in assay [12], 0.0418 (inactive); in assay [13] it was -0.137 (inactive); in assay [14] it was 0.497 (inactive); in assay [15] it was -1.04 (inactive).
As for `COC(=O)[C@@]1(Cc2ccccc2)[C@H]2c3cc(C(=O)N(C)C)n(CCF)c3C[C@H]2CN1C(=O)c1ccccc1`, the composite z-score in [1] was 2.32; in assay [2] it was 0.728; in assay [3] it was 0.326; in assay [4], 0.339; in [5], 0.0139; in assay [6] it was -0.551. Moreover, the composite z-score in assay [8] was -0.773; in [9], 0.969; in [11] it was 0.633; in assay [16] it was 1.74; in assay [17], 0.333; in assay [18] it was -0.0224. Besides, the composite z-score is 1.16 in assay [19] and -0.187 in [20]. In addition, the z-score was 0.551 in assay [7]; 1.02 (inactive) in assay [10]; -0.717 (inactive) in [12]; -0.247 (inactive) in [13]; 0.387 (inactive) in [14]; 0.218 (inactive) in [15].
Turning to `COc1cccc(C)c1NC(=O)O[C@H]1[C@H](OC(=O)Nc2ccccc2)[C@@H](OC(=O)Nc2ccccc2)[C@@H](OC)O[C@@H]1CO`, the composite z-score in [1] was 1.78; in assay [2] it was 1.29; in assay [3], 0.452; in [4], 1.01; in assay [5], 1.38; in assay [6] it was 0.432. The composite z-score came out at 0.662 in assay [8]; 1.04 in assay [9]; 0.486 in assay [11]; 0.163 in assay [16]; 0.0227 in [17]; 2.57 in assay [18]. Besides, the composite z-score in [19] and in assay [20] was 0.958 throughout. Besides, the z-score in [7] is -1.54; in [10], -0.321 (inactive); in assay [12], -4.16 (inactive); in assay [13], -1.16 (inactive); in assay [14] it was 1.61 (inactive); in assay [15], -2.37 (inactive).
